Assay results as given in PubChem BioAssay (NCATS).
Results filed as inconclusive are left out. Activity calls are given as the source filed them.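 How the source made its calls: active means dose-dependent loss of cell ATP signal giving a full or clear fitted curve, ranked by lower potency value; inconclusive means weak partial curve or response only at the top dose; inactive means no loss of viability signal.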

Assay: Cell Viability - Jurkat (AID 426);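 further: cells exposed to compound for 40 hours at 37 °C before ATP read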
Conditions: qHTS
Text: NIH Chemical Genomics Center [NCGC]
NIH Molecular Libraries Screening Centers Network [MLSCN]
National Institutes of Environmental Health Sciences [NIEHS]
National Toxicology Program [NTP]
We have developed a 1536-well cell-based assay for quantitative high throughput screening (qHTS) against a number of cell lines to determine in vitro cytotoxicity of small molecules. This particular assay uses the Jurkat cell line (Clone E6-1) which is derived from the human T cell leukemia.
NCGC Assay Protocol Summary:
The CellTiter-Glo luminescent cell viability assay (Promega) is a homogeneous method to measure the number of viable cells in culture. The end point readout of this assay is based on quantitation of intracellular ATP, an indicator of metabolic activity, using the luciferase reaction. Luciferase catalyzes the oxidation of beetle Luciferin to oxyluciferin and light in the presence of ATP. The luminescent signal is proportional to amount of ATP present.
Using the CellTiter-Glo luminescent cell viability assay, the amount of cellular ATP was measured in the Jurkat cell line with complete culture medium following compound treatment for 40 hours. The assay was performed in opaque white Kalypsys 1536-well plates. In the screen, tamoxifen and doxorubicin were used as positive controls. Library compounds were measured for their ability to cause acute toxicity in the cell line, as reflected by a decrease in intracellular ATP levels, in a concentration-dependent manner. […] AC50 values were determined from concentration-response data modeled with the standard Hill equation.
qHTS protocol for CellTiter Glo Jurkat cellular assay
[Step] [Parameter] [Value] [Description]
1. Reagent; 5 uL; 5000 Jurkat cells/well
3. Controls; 23 nL; Tamoxifen 0.34 uM to 100 uM & Doxorubicin 0.02 nM to 100 uM
4. Time; 40 hr; 37 °C incubation
5. Reagent; 5 uL; CellTiter Glo reagent
6. Time; 20 min; Room Temperature
7. Detection; Luminescence; Viewlux plate reader
Keywords: cell viability, cytotoxicity, Jurkat cell line, luminescence, NTPHTS, NTPHTS_NCGC, NIEHS, EPA, DSSTox, MLSMR, MLSCN, NIH Roadmap, qHTS, NCGC
Potency means the concentration at half of the fitted maximal effect.

Structure (SMILES)	Potency
Nc1cccc2c(N)cccc12	> 92 µM (inactive)
c1ccc2occc2c1	> 92 µM (inactive)
CCCCCCCCCCCCCCCC[n+]1ccccc1	19.2 µM (active)
Nc1ccc(O)cc1	38.6 µM (active)
Nc1c2ccccc2nc2ccccc12	31.9 µM (active)
CC(C)(c1ccc(O)cc1)c1ccc(O)cc1	> 92 µM (inactive)
O=C(c1ccccc1)c1ccccc1	> 92 µM (inactive)
CC(C)C(C)(C)C(C)(C)C(C)(C)S	> 92 µM (inactive)
C1=CC2C3C=CC(C3)C2C1 (centres undefined)	> 92 µM (inactive)
Brc1ccccc1-c1ccccc1	> 92 µM (inactive)
Cc1ccc(O)cc1	> 92 µM (inactive)
Cc1cc(C(C)(C)C)c(O)c(C(C)(C)C)c1	> 92 µM (inactive)
CCCCC(CC)COC(=O)c1ccccc1C(=O)O (centres undefined)	> 92 µM (inactive)
O=C(Oc1ccccc1)c1ccccc1O	> 92 µM (inactive)
CC(C)(C)c1ccc(O)c(O)c1	49.4 µM (active)
CC(=O)OC/C=C(C)/C=C/C=C(C)/C=C/C1=C(C)CCCC1(C)C	63.9 µM (active)
COc1cc(C=O)ccc1O	> 92 µM (inactive)
OCc1c[nH]c2ccccc12	> 92 µM (inactive)
Oc1ccccc1	> 92 µM (inactive)
